In the library only some 1.6% were active in any assay of this set; here they are far more common.
Peg3 imprint: genomic imprint erasure induction. mouse ES Peg3-LacZ reporter, beta-gal luminescence, 40 h. Potency, µM (titrated, usually from 60.7 µM), for the others: at the highest dose activity change, positive = activation, actives largely listed as activators. actives 0.02% (n = 110,000). AID 1948; further: potency means the concentration at half of the fitted maximal effect
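Gelatin-coated wells received 300 freshly trypsinized female ES cells with a Peg3LacZ-Neo reporter on the maternal allele, then incubated 40 hours at 37C. BetaGlo was added for 5 minutes at room temperature before a single luminescence read.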
HBB splicing: modulators of hemoglobin beta chain splicing. HBB splicing reporter cell assay, activation; EGFP reporter with mutant IVS2-654 intron; response scale: normalised to 500 nM splice-correcting PNA. Potency, µM (top dose mostly 46.1 µM), for inactives: at the top dose activation, actives largely listed as activators. actives 0.06% (n = 65,000). AID 925; further: potency means the concentration at half of the fitted maximal effect; 0% is about no effect
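Compounds were applied for 2 days to HeLa EGFP-654 cells, 500/well in Optimem with 2% FCS. The reporter's EGFP is disrupted by mis-splicing of beta-globin intron IVS2-654. Readout: summed well GFP fluorescence from 488 nm laser scanning; reference was 500 nM antisense […] 654 PNA.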
UbGFP stabilizer: proteasome inhibitors stabilizing ubiquitin-GFP reporter; Ubiquitin-GFP reporter cells, proteasome inhibition, GFP fluorescence; response scale: untreated = 0%, 10 µM MG-132 = 100%; Potency, µM (highest dose often 45.9 µM), without a hit: at the highest dose activation (GFP accumulation), most hits filed as activators; 67,000 tested, under 10 active; AID 526; active means well fitted activation curve with a large enough effect, not every such curve was filed as active; inconclusive means small, poorly fitted or top-dose-only effect, or another doubt; inactive means no such curve, though single readings can be large or run the other way; further: potency means the concentration at half of the fitted maximal effect
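U2OS Ub(G76V)-GFP reporter; O/N plating, 0.5% FBS; cpd 46 uM–2.9 nM, 4 h, 37 °C; GFP+ cell count, 488/515 nm; norm. to basal vs 10 uM MG-132; CRC fit.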
p53ts 39C kill: cytotoxicity in p53ts cells at nonpermissive temperature. H1299-p53A138V viability at 39C, ATP luminescence, 24 h. Potency, µM (highest dose often 46.1 µM), for the others: top-dose activity change, negative = cell killing, most hits filed as cytotoxic. actives 1.5% (n = 130,000); further: potency means the concentration at half of the fitted maximal effect; on the % scale 0 is the no-effect control and ±100 the full control effect; nearly all actives have a fitted effect of over 55% in size
p53ts 32C kill: p53ts cell cytotoxicity, permissive temperature | H1299-p53A138V at 32C, ATP luminescence viability, 24 h | Potency, µM (series often up to 46.1 µM), for the others: at the top dose activity change, negative = cytotoxicity, hits mostly cytotoxic | actives 0.93% (n = 130,000) | AID 924;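 further: potency means the concentration at half of the fitted maximal effect; 0% = DMSO and -100% = full killing by reference compound; nearly all actives have a fitted effect of over 55% in size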
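H1299-p53 A138V cells (temperature-sensitive p53) exposed 24 h to up to 46 uM compound at 32C, where p53 is wild-type in conformation. Viability read as ATP luminescence and normalised to DMSO and 100 uM tamoxifen. AC50 fitted with the Hill equation.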
Epigenetic mod: epigenetic modulators derepressing GFP locus in mouse cells. mouse C127i GFP locus derepression, cytometry, 30 h. Potency, µM (titrated, usually from 46.1 µM), inactives show at the highest dose GFP derepression (activation). actives 0.09% (n = 68,000); further: % of control where 0% means no effect
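Locus derepression in mouse mammary C127i cells whose integrated CMV-GFP reporter is normally silent; GFP expression after 30 h compound treatment was quantified by counting fluorescent cells.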
Starred values were filed as active, the others as inactive; ? = inconclusive; . = no result shown; [ ] = dose if it differs, or a comment. Unless noted, the call rests on the fitted dose curve; in most records, active means well fitted curve in the direction sought with a large enough effect; inconclusive means small, poorly fitted or top-dose-only effect, or another doubt; inactive means no such curve, though single readings can be large; an effect the other way counts as inactive or inconclusive.

SMILES | Peg3 imprint | HBB splicing | UbGFP stabilizer | p53ts 39C kill | p53ts 32C kill | Epigenetic mod
COc1ccc2nc(N3CCN(C(=O)CS(=O)(=O)c4ccc(C)cc4)CC3)sc2c1 | -13%[10.9 µM] | . | . | 7.9µM* | 11µM* | .
C(=C/c1ccccc1)/CN1CCN(CCOC(c2ccccc2)c2ccccc2)CC1 | -19% | . | -3% | 32µM* | -19% | 7%
O=c1[nH]c(=O)n(-c2cccc(Cl)c2)c(O)c1C=NCCCN1CCOCC1 | 0% | -2% | 2% | -17% | -9% | 7%
O=C(N/N=C/c1c(O)n(Cc2ccccc2)c(=O)[nH]c1=O)c1ccccc1O | . | . | . | 3% | . | .
C[CH2][Hg][S]c1ccccc1C(=O)O | -88% | . | . | 1.3µM* | 1µM* | .
Cc1ccc(C(=O)COC(=O)c2cccc(NC(=O)c3ccc(Br)cc3)c2)cc1 | -16%[10.9 µM] | . | . | 7.9µM* | ? | .
O=C(O)[C@@H]1[C@H](C(=O)O)[C@]2(Cl)C(Cl)=C(Cl)[C@@]1(Cl)C2(Cl)Cl | 2%[10.9 µM] | 1%[9.22 µM] | 2%[9.17 µM] | 1µM* | ? | 3.2µM*
CNc1ccccc1C(=O)O | -9% | . | . | 6% | -6% | .
COc1ccc(NC(=O)CCc2nc(C3=CCN(Cc4cccc(Cl)c4)CC3)no2)c(OC)c1 | 5%[10.9 µM] | . | . | 4% | 3% | .
CC1CC[C@@]2(OC1)OC1C(O)C3C4CC[C@H]5CC(O[C@@H]6O[C@@H](CO)[C@H](OC7OC(CO)C(O)C(OC8OCC(O)C(O)[C@H]8O)[C@@H]7O[C@@H]7OC(CO)[C@H](O)[C@@H](O[C@@H]8OC(CO)C(O)C(O)C8O)C7O)C(O)C6O)C(O)C[C@]5(C)C4CC[C@]3(C)C1C2C (stereo partly drawn) | -37% | . | . | 6.3µM* | 6.3µM* | .
Cc1cccn2c(=O)cc(COc3cccc(NC(=O)COc4ccc(F)cc4)c3)nc12 | -6%[10.9 µM] | . | . | 7.9µM* | ? | .
C[N+]12CCC(CC1)C(C#N)(N1CCOCC1)C2 (stereo not drawn) | -1% | 8%[0.369 µM] | -5% | -3% | 2% | 15%
c1ccc(C(OCCN2CCNCC2)c2ccccc2)cc1 | -24% | 0%[57.5 µM] | -1% | -18% | -5% | 1%
COc1ccc(NC(=O)c2oc3ccc(S(=O)(=O)N(C)C4CCCCC4)cc3c2C)cc1 | -21%[10.9 µM] | . | . | ? | 10% | .
COc1ccc(C(=O)O)cc1OC | -1% | . | . | -3% | -18% | .
O=C(COC(=O)c1cccc(NC(=O)c2ccc(Br)cc2)c1)c1ccc(Br)cc1 | ? | . | . | ? | -24% | .
CSC(=S)NCc1c[nH]c2ccccc12 | 18% | . | . | . | . | .
O=C(O)c1cc(O)c(O)c(O)c1 | -94% | -1% | . | 10µM* | 13µM* | .
COc1c(C)cc(Br)cc1C(=O)Nc1ccc(-c2nc3ncccc3o2)cc1 | -18%[10.9 µM] | . | . | 6.3µM* | -28% | .
CCOC(=O)c1ccc(N2C(=O)c3n[nH]c(-c4cccs4)c3C2c2ccc(C(C)(C)C)cc2)cc1 (stereo not drawn) | -16%[10.9 µM] | . | . | 16µM* | ? | .
CCC(=O)OC1CCC2C3CCc4cc(O)ccc4C3CC[C@]12C (stereo partly drawn) | -35% | . | . | 10µM* | ? | .
CC1CC[C@@]2(OC1)O[C@@H]1[C@@H](O)[C@H]3C4CC[C@H]5C[C@@H](O[C@@H]6O[C@H](CO)[C@H](O[C@@H]7O[C@H](CO)[C@@H](O)[C@H](O[C@@H]8OC[C@@H](O)[C@H](O)[C@H]8O)[C@H]7O[C@@H]7O[C@H](CO)[C@@H](O)[C@H](O[C@@H]8O[C@H](CO)[C@@H](O)[C@H](O)[C@H]8O)[C@H]7O)[C@H](O)[C@H]6O)[C@H](O)C[C@]5(C)C4CC[C@]3(C)[C@H]1[C@@H]2C (stereo partly drawn) | -22% | . | . | 13µM* | 13µM* | .
